A selection: hits, their analogues and other compounds. The true share with any hit is near 1.8%.
NALP1 inh = blocks the NALP1 inflammasome reconstituted in yeast | inhibition, % at 10 µM | actives 0.61% (n = 280,000) | S. cerevisiae NALP1/ASC/caspase-1 growth, X-gal OD620, 72 h; in the data active = inhibition mostly above about 24%, no sharp cut-off; inactive = mostly below about 32%
SUMO Mot1 rescue = inhibitors of SUMOylation pathway: yeast Mot1-301 growth rescue. S. cerevisiae Mot1-301 growth rescue, ATP luminescence, 38.5C; percent above DMSO median, 100 means doubled. growth rescue, % at 18.8 µM. actives 1% (n = 320,000). AID 2716;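 active = every valid replicate shows activation above 250% relative to neutral control wells; inactive = the rest, any valid replicate at or below 250%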;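 also: OY570 slx delta 5 strain wells were the positive control but not used for scaling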
PolyA inhibitor = blocks polyadenylation in yeast reporter cells; S. cerevisiae SKY197-pL101 polyadenylation reporter, beta-gal luminescence; efflux-impaired pdr1/pdr3 knockout yeast; score 100 = 6 SD above DMSO; activity score, % at 12 µM; actives 0.02% (n = 300,000); AID 1875;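 active = lowest replicate activity score at least 50, where 100 means six control SD above control mean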;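 also: yeast exposed to compound for 9 h at 30 °C; higher score means more reporter readthrough which indicates perturbed polyadenylation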
NLRP3 yeast inh = blocks the NALP3 inflammasome reconstituted in yeast | actives 0.39% (n = 330,000) | Yeast reconstituted NLRP3/ASC/caspase-1, beta-gal luminescence, 24 h | AID 2825 | inhibition, % at 10 µM;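 active = inhibition of 50% or more; inactive = inhibition below 50%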;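 also: plate controls were induced DMSO wells for no effect and uninduced yeast grown without galactose for full effect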
Mot1 SUMO dose = inhibits SUMO pathway, affecting Mot1-301 yeast growth | shares compounds with SUMO Mot1 rescue | S. cerevisiae Mot1-301 galactose growth, ATP luminescence, 24 h; -100 = growth of slx-deleted rescue strain | growth activity, percent, % at 42 µM | 2,300 tested, under 10 active;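 active = Signal drops as the depositor expects, and the fitted half-maximal dose is no more than ten times the top valid tested dose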;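 also: more negative values mean stronger growth rescue toward the control strain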
* = called active by the depositor; . = no result shown; + = active, no number; ! = not confirmed by another sample.

SMILES	NALP1 inh	SUMO Mot1 rescue	PolyA inhibitor	NLRP3 yeast inh	Mot1 SUMO dose
COc1ccc(CN(CC(=O)NCC2CCCO2)C(=O)CCC(=O)Nc2cc(C)on2)cc1 (stereo unspecified)	0	392*	-2	13	1
CCOC(=O)c1c(N)nn(C(=O)CC)c1-c1ccccc1	-7	9	-5	1	.
CCOC(=O)N1CCN(c2c(F)cc3[nH]c(=S)[nH]c3c2Br)CC1	25	293	12	24	.
COc1ccccc1OCCCn1cc(C#N)c2ccccc21	14	832*	-15	24	0
CCOC(=O)C1CCN(C(=O)c2cccs2)CC1	8	-8	-3	17	.
CCC(=O)Nc1ccc(C(=O)NCCCn2ccnc2)cc1	13	-3	-1	11	.
CC1c2cc3c(cc2CCN1CC(=O)Nc1ccccc1)OCCCO3 (stereo unspecified)	12	653*	3	21	0
Brc1ccc(Oc2nnnn2-c2ccccc2)cc1	-31	5	-3	-3	.
CCOc1ccc(NCC(=O)Nc2ccc(C)cc2C)cc1	-13	-11	-9	13	.
Cc1c(CCO)c(=O)[nH]n1S(=O)(=O)c1ccc([N+](=O)[O-])cc1	9	-16	-11	2	.
CC(OC(=O)c1cc(S(=O)(=O)N2CCOCC2)ccc1F)C(=O)NCc1ccc2c(c1)OCO2 (stereo unspecified)	.	374*	-8	13	0
COC(=O)C1=CN(c2ccc(OC)cc2)C=C(C(=O)OC)C1c1ccc(C)c([N+](=O)[O-])c1	9	-15	-11	21	.
CCOC(=O)c1ccc(CNC(=O)Cn2nnc(-c3ccc(C)cc3)n2)o1	-6	+	6	-9	1
Cc1ccc(C(=O)O)cc1N=Cc1cc(Br)cc(Br)c1O	70*	858*	-19	.	0
Cc1cc(C(=O)COC(=O)c2cccnc2Cl)c(C)n1C	.	5	.	32	.
CC(C)(C)OC(=O)N[C@H](C(=O)OC(C)(C)C)c1ccccc1	.	-25	.	34	.
CC1=C(C#N)S(=O)(=O)C(C#N)C(c2ccccc2)C1 (stereo unspecified)	.	502*	-15	7	-1
O=[N+]([O-])c1cccc(-c2cn3nc(-c4ccccc4)c(-c4ccccc4)nc3n2)c1	11	7	2	-18	.
c1ccc2c(C[C@@H]3CNCCN3CCCCC3CCCCC3)cccc2c1	.	402*	.	15	-3
COCCNc1c2c(c(C#N)c3nc4ccccc4n13)CCCC2	13	0	-34	10	.
Fc1ccc(-c2nnc3ccc(N4CCCC4)nn23)cc1	12	775*	12	16	-1
O=C(CSc1ncccc1C(=O)O)NC1CCCCC1	-4	420*	-21	1	1
CC(C)(C)C(=O)NCC12C=CC(O1)C1C(=O)N(c3ccccc3)C(=O)C12 (stereo unspecified)	4	13	-10	-2	.
NC(=O)C1=C[C@@H](c2ccc(Br)cc2)C[C@@H](OCCCCO)O1	-3	554*	-17	0	1
Cc1ccc(NC(=O)CCCOc2ccccc2)cc1S(=O)(=O)N1CCOCC1	.	-1	.	-4	.
SMILES	NALP1 inh	SUMO Mot1 rescue	PolyA inhibitor	NLRP3 yeast inh	Mot1 SUMO dose
O=C(NCC1CCCO1)c1nn2c(C(F)(F)F)cc(-c3cc(Br)cs3)nc2c1Br (stereo unspecified)	15	472*	4	13	0
COC(=O)C1=C(C)NC(C)=C([N+](=O)[O-])C1c1ccccc1C(F)(F)F (stereo unspecified)	6	497*!	9	3	-1
O=C(O)CC(NS(=O)(=O)c1cccc2nsnc12)c1ccc(F)cc1 (stereo unspecified)	-12	.	-9	5	.
NCCCC(=O)N1c2ccccc2Sc2ccc(Cl)cc21	11	8	-2	28	.
COc1cc(C)c(Cl)c(C)c1S(=O)(=O)NCc1ccc2c(c1)OCO2	-24	384*	6	7	-1
O=C(CSc1nnc2ccccn12)NNC(=O)c1ccc(Cl)cc1	-14	599*	-2	-8	0
O=[N+]([O-])c1ccc(NC(=S)NCCc2ccccc2)cc1	34	-11	-7	35	.

High-throughput results from PubChem.
